# Test: PubChem AID 651827
# Details: Ricerca radioligand binding panel, percent inhibition, at 10 µM, stronger effect = higher value
compound,measurement,setting,value
CS(=O)(=O)N(CC(=O)NCC1CC1)c1cc(C(F)(F)F)ccc1Cl,inhibition,Adenosine A2A binding,-8%
same,inhibition,Adenosine A3 binding,1%
same,inhibition,EGF receptor binding,14%
same,inhibition,IL-1 receptor binding,15%
same,inhibition,L-type Ca benzothiazepine site,48%
same,inhibition,L-type Ca dihydropyridine site,36%
same,inhibition,Melatonin MT1 binding,16%
same,inhibition,PAF receptor binding,15%
same,inhibition,Purinergic P2Y binding,20%
same,inhibition,Serotonin transporter binding,15%
same,inhibition,Thyroid hormone binding,16%
same,inhibition,,-9%
same,inhibition,hERG binding,-2%

# Source: PubChem BioAssay AID651827 (Vanderbilt Specialized Chemistry Center, 2012)
